Test results published in PubChem BioAssay (Tox21).
Results filed as inconclusive are left out. A call without a number means that no potency is given here. Values without a mark were called inactive. The source made the active and inactive calls. Calls come from the whole dose curve; as a rule, active = well fitted activation curve with a large enough effect in the repeat runs; inconclusive = weak or mixed curves; inactive = flat fitted curve, though single readings scatter.

Assay: A CellTox Green Cytotoxicity Assay to monitor cytotoxicity in HEK293 cells - 24 hour (AID 1224875); note: nearly all actives have a fitted effect of over 45% in size
Details: CellTox Green fluorescence; series mostly up to 76.8 µM; activity change: at the top concentration
Excerpt: National Center for Advancing Translational Sciences [NCATS]
NIH Chemical Genomics Center [NCGC]
U.S. Environmental Protection Agency [EPA]
National Institutes of Environmental Health Sciences [NIEHS]
National Toxicology Program [NTP]
Cell-based models are critical for drug discovery. Determining the natural cytotoxic effects resulting from test compounds is an essential research activity. A CellTox Green Cytotoxicity Assay to monitor cytotoxicity in real time of continues cell culture during 40 hours of the compound treatment was used to screen Tox21 10K library compounds in Hek293 cells. CellTox Green Cytotoxicity Assay is a nonlytic, homogeneous, biofluorescent method to measure cytotoxicity in cell culture after experimental manipulation. The assay system uses a proprietary asymmetric cyanine dye that is excluded from viable cells but preferentially stains the dead cell's DNA. […] Viable cells produce no appreciable increases in fluorescence. Therefore, the fluorescence signal produced by the binding interaction with dead cell DNA is proportional to cytotoxicity.
The mixture of Hek293 cell suspension and reagents were dispensed at 600cells/6 ul/well in 1536-well tissue culture treated black solid bottom plates using a Multidrop dispenser. After the assay plates were incubated at a 37 C/5% CO2 incubator for 5 hours, 23 nL of compounds dissolved in DMSO, positive and negative controls was transferred to the assay plate by a pintool work station. The plates were incubated at 37 C for 40 hours. The fluorescence intensity were measured at 0h, 8h, 16h, 24h, 32h and 40h time points using ViewLux plate reader during compound treatment.

SMILES | Potency | activity change
C[Si](C)(C)N[Si](C)(C)C | inactive | 
OCC(CO)(CO)CO | inactive | 
CO[Si](CCCNCCN)(OC)OC | inactive | 
Cc1ccc(Cl)cc1 | inactive | 
COc1ccc([C@@H]2CC(=O)c3c(O)cc(O[C@@H]4O[C@H](CO[C@@H]5O[C@@H](C)[C@H](O)[C@@H](O)[C@H]5O)[C@@H](O)[C@H](O)[C@H]4O)cc3O2)cc1OC | inactive | 
OCCOCCOCCOCCOCCO | inactive | 
Cc1cc(CC(=O)O)n(C)c1C(=O)c1ccc(Cl)cc1 | inactive | 
Cc1ccncc1 | inactive | 
COc1ccccc1[N+](=O)[O-] | inactive | 
CCCCC(CC)COC(=O)c1ccc(C(=O)OCC(CC)CCCC)cc1 (stereo not given) | inactive | 
NC(=O)NC(N)=O | inactive | 
O=C(Cl)c1ccc(C(=O)Cl)cc1 | inactive | 
CC(=O)C(C)C | inactive | 
Cc1ccc([N+](=O)[O-])cc1N | inactive | 
CC/C=C(\C(=O)N[C@@H]1C(=O)N2C(C(=O)OCOC(=O)C(C)(C)C)=C(COC(N)=O)CS[C@H]12)c1csc(N)n1 | inactive | 
CCCN(CCC)C(=O)SCC | inactive | 
CCCOCC(C)O (stereo not given) | inactive | 
Nc1cccc(C(F)(F)F)c1 |  | -8.93%
Cc1cccc(C)c1[N+](=O)[O-] | inactive | 
CCCCCCCCO | inactive | 

SMILES | Potency | activity change
COc1c(Cl)ccc(Cl)c1C(=O)O | inactive | 
CC(C)c1ccc(C(C)C)cc1 | inactive | 
NC(N)=S | inactive | 
CCCCCCCCCCCC(=O)N(C)CC(=O)O | inactive | 
CCCCCCC(=O)O | inactive | 
CCOC(=O)CC(=O)OCC | inactive | 
COc1ccc2cc3[n+](cc2c1OC)CCc1cc2c(cc1-3)OCO2 | inactive | 
CCOC(=O)c1ccc(O)cc1 | inactive | 
NC(=O)c1ncn([C@@H]2O[C@H](CO)[C@@H](O)[C@H]2O)n1 | inactive | 
CC(C=O)Cc1ccc(C(C)(C)C)cc1 (stereo not given) | inactive | 
Cc1ccc(C)c(S(=O)(=O)O)c1 | inactive | 
CC(=O)Nc1ccc(CC(=O)O)cc1 | inactive | 
Nc1cccc(N)n1 | inactive | 
CCn1cc(C(=O)O)c(=O)c2cc3c(cc21)OCO3 | inactive | 
Cc1ccc(C(C)C)cc1 | inactive | 
CCN(CC)CCNC(=O)c1ccc(N)cc1 | inactive | 
O=C(O)C1=NN(c2ccc(S(=O)(=O)O)cc2)C(=O)C1 | inactive | 
CC/C(C)=N/O | inactive | 
Nc1nc(N)c2nc(-c3ccccc3)c(N)nc2n1 | inactive | 
CCc1cccc(O)c1 | inactive | 
